Records with an inconclusive call do not appear. Activity calls are given as the source filed them. Unless noted, calls follow the shape of the dose curve; as a rule, active = well fitted curve in either direction with a large enough effect (not every such curve was filed as active); inconclusive = small, poorly fitted or top-dose-only effect, or another doubt; inactive = flat fitted curve, though single readings scatter.

For assay [1], the target named is Lysosomal acid glucosylceramidase (Homo sapiens) (UniProt P04062). Put plainly: Glucocerebrosidase-p2 (AID 348; in the data active = potency below about 10 µM; also: potency is read from the fitted curve at half-maximal effect). The note with it: purified GBA, blue fluorogenic substrate, 40 min. The method in brief: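 Normal human glucocerebrosidase (0.2 nM) with blue fluorogenic substrate (80 uM final) in citrate/phosphate pH 5.9 with 10mM sodium taurocholate, 0.01% tween-20; 40 min RT, NaOH/glycine stop; fluorescence Ex 365/Em 440; AC50 from a titration from 0.6 nM upwards.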

A short description of assay [2]: AP1 Signaling Pathway (AID 357).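 Also: ME-180 reporter cells stimulated with EGF at its EC50 level; % is scaled to controls: 0 for no effect and ±100 for the full control effect.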 Conditions: ME-180 AP-1-bla reporter, EGF-induced, beta-lactamase ratio, 5 h; at 7.69 µM (top of the series) unless noted. The method in brief: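 In this screen, ME-180 cells in Opti-MEM with 0.5% dialyzed FBS received EC50 EGF and compound titrations for 5 h. AP-1 reporter beta-lactamase was detected via CCF4 ratio, giving AC50 for positive and negative modulators.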

Assay [3] concerns the target Cytochrome P450 1A2 (Homo sapiens) (UniProt P05177). Put plainly: p450-cyp1a2 (AID 410; calls by dose curve;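 also: -100% = full effect of reference inhibitor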). The note with it: recombinant CYP1A2, luciferin-ME demethylation, luminescence; series mostly up to 57 µM. The method in brief: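 20nM CYP1A2, 100uM Luciferin-ME (=Km), 100mM KPO4; cpd 10 min RT; +NADPH regen, 60 min RT; stop/detect 20 min; luminescence. Normalized to furafylline 57 uM = full inhibition.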

Assay [4] can be described thus: Stat Signaling Pathway (AID 446).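 Also: ME-180 cervical cancer cells given 40 pM IL-6 alongside compound; SIE-controlled beta-lactamase reporter measured as 460/530 nm FRET emission ratio; % is scaled to controls: 0 for no effect and ±100 for the full control effect.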 The note with it: ME-180 SIE beta-lactamase reporter, IL-6 stimulated, 5 h; at 7.69 µM (top of the series) unless noted. In short, it runs like this:
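Compound effects on IL-6-induced STAT reporter activity were measured in ME-180 cells. After overnight culture, cells were co-treated with 40 pM IL-6 for 5 hrs before beta-lactamase substrate loading at room temperature.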

For assay [5], the target named is Glucocorticoid receptor (Homo sapiens) (UniProt P04150). In words: GR-EFC Redistribution (AID 451; calls by dose curve; also: potency is read from the fitted curve at half-maximal effect). The note with it: CHO-K1 GR-EFC translocation, beta-gal luminescence, 2 h. The method in brief: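 CHO-K1 cells expressing nuclear EA and GR-ED fragments of b-gal; compounds titrated up to 46 uM final, 2 h at 37 C. GR nuclear translocation read as complemented b-gal luminescence after 1 h RT detection.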

For assay [6], the target named is Mitogen-activated protein kinase 10 (Mus musculus) (UniProt Q61831). In words: JNK3 AlphaScreen Assay (AID 530).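 Also: kinase came from lysate of stimulated human HepG2 cells; signal reports phosphorylation of biotinylated GST-cJun 1-79 at Ser73 with 10 µM ATP; % is scaled to controls: 0 for no effect and ±100 for the full control effect.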 The note with it: JNK3 lysate, c-Jun phosphorylation; series mostly up to 57.1 µM. The method in brief: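 HepG2 lysate (IL-1b/TNFa pre-activated) + biotin-GST-cJun 1-79 + anti-pSer73 cJun; cpd titration, 15 min RT; ATP 10 uM start; Tris pH 7.6, MgCl2, DTT, vanadate; beads in EDTA buffer; AlphaScreen.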
In general terms: In Alpha technology, singlet oxygen from a donor bead excites a nearby acceptor bead.

For assay [7], the target named is 3',5'-cyclic-AMP phosphodiesterase 4B (Homo sapiens) (UniProt Q07343). In words: qHTS Assay for Inhibitors of PDE-IV (AID 607; active = well fitted activation curve with a large enough effect in the main read-out, with a control signal flat, not every such curve was filed as active; also: % of control where 0% means no effect). Conditions: HEK293 ACTOne CNG channel cells, membrane potential fluorescence; series mostly up to 22.9 µM. The method in brief: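 ACTOne HEK293 cells carry a modified cAMP-gated CNG channel and express endogenous PDE4; plated 1000 cells/well, compounds up to 22.9 uM final. Membrane-potential dye fluorescence (ex 535/em 590) was read; parental cells received 10 uM forskolin + 100 uM RO 20-1724.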
On the technique in general: In qHTS, concentration-response curves come from the screen itself.

The target in assay [8] is Cytochrome P450 3A4 (Homo sapiens) (UniProt P08684). In words: qHTS Assay for Inhibitors and Substrates of Cytochrome P450 3A4 (AID 884; active = well fitted curve in the direction sought with a large enough effect; an effect the other way counts as inactive or inconclusive; also: % is scaled to controls: 0 for no effect and ±100 for the full control effect; nearly all actives have a fitted effect of over 50% in size). The note with it: recombinant CYP3A4, Luciferin-PPXE luminescence; series mostly up to 57.1 µM. The method in brief: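 Luminescent readout of luciferin produced by CYP3A4 (20 nM) dealkylation of Luciferin-PPXE, 25 uM (its KM). NADPH-driven reaction ran 60 min at RT after 10 min compound preincubation; data scaled to 57 uM ketoconazole as 100% inhibition.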

Assay [9] shares this target. Put plainly: qHTS Assay for Activators of Cytochrome P450 3A4 (AID 885; active = well fitted curve in the direction sought with a large enough effect; an effect the other way counts as inactive or inconclusive; also: nearly all actives have a fitted effect of over 65% in size; also: potency is read from the fitted curve at half-maximal effect). Conditions: recombinant CYP3A4, Luciferin-PPXE luminescence, 60 min; series mostly up to 57.1 µM. In short, it runs like this:
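CYP3A4 activity: Luciferin-PPXE O-dealkylation, 25uM substrate, 200mM KPO4, RT throughout. Read-out is luciferase luminescence; higher values reflect activation.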

The nature of assay [10]: qHTS Assay for Identification of Small Molecule Agonists for Hypoxia Response Element Signaling Pathway (AID 914; active = well fitted activation curve with a large enough effect in the signal ratio, with a control signal flat, not every such curve was filed as active; the % refers to the signal ratio; also: % of control where 0% means no effect). Conditions: ME-180 (cervical carcinoma) HRE-bla reporter, beta-lactamase ratio, CoCl2, 17 h; activation: stronger effect = higher value. The method in brief:
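Reporter activity (beta-lactamase, CCF4 460nm/530nm ratio) in HRE-bla ME-180 cells is recorded after 17 h compound exposure with EC50 CoCl2 at 37 degrees Celsius. AC50 values come from titration data.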

Assay [11] in a line: qHTS Assay for Lipid Storage Modulators (AID 1519; calls by dose curve). Conditions: Drosophila S3 cells, BODIPY lipid droplet/cell ratio, laser cytometry, cells loaded with oleic acid; for activity change, negative = inhibition: at 57.5 µM (top of the series). In short, it runs like this: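 Cells seeded at 5,000 per well were treated with compounds over a concentration series and loaded with oleic acid (400 uM, as added). Lipid droplet fluorescence (488 nm excitation, 500-530 nm channel) was read by laser-scanning cytometry and normalized to 20 uM Triacsin C.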

The nature of assay [12]: Primary qHTS for small molecule stabilizers of the endoplasmic reticulum resident proteome: Secreted ER Calcium Modulated Protein (SERCaMP) assay (AID 1508630; active = well fitted curve in the direction sought with a large enough effect; an effect the other way counts as inactive or inconclusive; also: % is scaled to controls: 0 for no effect and ±100 for the full control effect). The note with it: SH-SY5Y GLuc-SERCaMP (Gaussia luciferase released on ER calcium loss) secretion, thapsigargin, luminescence; series mostly up to 38.4 µM. In short, it runs like this: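 The SH-SY5Y reporter protocol was run at 3 concentrations up to 38.3 uM (primary) or 11 concentrations (follow-up): 16 h compound, 100 nM thapsigargin for 4 h, then extracellular luciferase luminescence.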

The nature of assay [13]: NFAT Signaling Pathway (AID 444). The note with it: Jurkat NFAT-bla M1, carbachol, beta-lactamase ratio, 5 h; at 7.69 µM (top of the series) unless noted. In short, it runs like this:
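Jurkat cells with NFAT-driven β-lactamase reporter and co-expressed M1 receptor, stimulated with carbachol (final 1 uM, ~EC50), compound titration, 5 h at 37 °C. CCF4 loaded 1 h at RT; 460/530 nm ratio gave %activity and AC50.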

For assay [14], the target named is Glucocorticoid receptor (Homo sapiens) (UniProt P04150). Put plainly: GR-GFP Redistribution (AID 450;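 active = compounds whose dose series gives a full or clear partial fitted curve of increased nuclear translocation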; also: potency is read from the fitted curve at half-maximal effect). Conditions: U2OS GR-GFP nuclear translocation, laser cytometry, 2 h.
The nature of assay [15]: Confirmation and Secondary Assay for Modulators of Hemoglobin Beta Chain Splicing at IVS2 654 locus (AID 910; active = well fitted curve in the direction sought with a large enough effect; an effect the other way counts as inactive or inconclusive;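 also: HeLa cells stably carrying EGFP split by mutant beta-globin IVS2-654 intron; % of control where 0% means no effect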). Conditions: HeLa EGFP-654 splicing reporter, GFP fluorescence, 48 h; series mostly up to 38.3 µM. In short, it runs like this:
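HeLa cells stably expressing EGFP interrupted by β-globin IVS2-654 intron, seeded overnight in Opti-MEM/2% FCS, then treated 2 days at 37 °C. Restored splicing read as total peak GFP intensity per well by laser scanning cytometry (488 nm excitation, 500–520 nm emission); 500 nM antisense PNA as control.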

The nature of assay [16]: Confirmation and Secondary Assay for Modulators of Hemoglobin Beta Chain Splicing at IVS2 705 locus (AID 930; active = well fitted curve in the direction sought with a large enough effect; an effect the other way counts as inactive or inconclusive;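 also: HeLa cells stably expressing the EGFP-705 splicing reporter; GFP fluorescence per well restored by corrected splicing of the IVS2-705 intron in EGFP; % of control where 0% means no effect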). Conditions: HeLa EGFP-705 splicing reporter, GFP fluorescence, 48 h; series mostly up to 38.3 µM. In short, it runs like this:
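Stable HeLa line with EGFP disrupted by mutant beta-globin intron 2 (705). Overnight attachment, then 2 days of compound at 37C, 5% CO2. Signal: peak GFP intensity summed over objects 5-250 µm.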

Setting [17] is: measured here: cell count channel max response.
Setting [18] is: measured here: lipid channel max response.

Chain of 3',5'-cyclic-AMP phosphodiesterase 4B (Homo sapiens) (Q07343 whole entry, looked up): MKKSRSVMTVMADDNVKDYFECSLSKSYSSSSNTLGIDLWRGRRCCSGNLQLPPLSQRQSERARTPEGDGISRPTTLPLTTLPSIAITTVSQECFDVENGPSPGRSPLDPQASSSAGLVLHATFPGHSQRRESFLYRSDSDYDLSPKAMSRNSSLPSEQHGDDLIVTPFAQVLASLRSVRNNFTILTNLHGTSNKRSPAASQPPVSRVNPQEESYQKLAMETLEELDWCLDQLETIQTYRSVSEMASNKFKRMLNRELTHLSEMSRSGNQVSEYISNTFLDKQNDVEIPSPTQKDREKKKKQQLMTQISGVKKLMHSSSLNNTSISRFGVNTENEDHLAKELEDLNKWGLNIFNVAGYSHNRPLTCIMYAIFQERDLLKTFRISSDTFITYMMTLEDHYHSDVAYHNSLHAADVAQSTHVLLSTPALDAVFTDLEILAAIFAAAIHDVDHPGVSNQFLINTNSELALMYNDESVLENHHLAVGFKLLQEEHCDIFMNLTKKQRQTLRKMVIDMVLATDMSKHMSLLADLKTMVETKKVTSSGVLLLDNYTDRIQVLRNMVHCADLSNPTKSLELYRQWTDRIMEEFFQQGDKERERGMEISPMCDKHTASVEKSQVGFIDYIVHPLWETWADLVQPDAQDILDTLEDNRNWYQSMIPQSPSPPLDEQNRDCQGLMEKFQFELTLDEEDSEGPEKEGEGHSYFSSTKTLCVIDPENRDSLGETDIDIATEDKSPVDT
Chain of Lysosomal acid glucosylceramidase (Homo sapiens) (P04062 whole entry, looked up): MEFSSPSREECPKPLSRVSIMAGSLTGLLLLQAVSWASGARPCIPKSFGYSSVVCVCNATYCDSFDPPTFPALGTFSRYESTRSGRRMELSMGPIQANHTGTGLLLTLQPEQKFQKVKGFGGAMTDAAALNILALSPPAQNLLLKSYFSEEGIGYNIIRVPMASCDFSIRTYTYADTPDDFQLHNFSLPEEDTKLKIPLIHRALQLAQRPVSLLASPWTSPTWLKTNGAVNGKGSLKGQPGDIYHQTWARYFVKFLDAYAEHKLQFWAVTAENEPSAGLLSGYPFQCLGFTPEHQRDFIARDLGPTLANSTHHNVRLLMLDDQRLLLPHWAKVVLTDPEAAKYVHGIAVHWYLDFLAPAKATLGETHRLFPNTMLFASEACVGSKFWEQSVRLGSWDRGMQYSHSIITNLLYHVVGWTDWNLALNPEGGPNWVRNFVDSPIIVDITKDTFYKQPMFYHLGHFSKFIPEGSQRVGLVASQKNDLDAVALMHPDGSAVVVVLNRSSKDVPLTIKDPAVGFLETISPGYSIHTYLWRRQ
Chain of Cytochrome P450 3A4 (Homo sapiens) (P08684 whole entry, looked up): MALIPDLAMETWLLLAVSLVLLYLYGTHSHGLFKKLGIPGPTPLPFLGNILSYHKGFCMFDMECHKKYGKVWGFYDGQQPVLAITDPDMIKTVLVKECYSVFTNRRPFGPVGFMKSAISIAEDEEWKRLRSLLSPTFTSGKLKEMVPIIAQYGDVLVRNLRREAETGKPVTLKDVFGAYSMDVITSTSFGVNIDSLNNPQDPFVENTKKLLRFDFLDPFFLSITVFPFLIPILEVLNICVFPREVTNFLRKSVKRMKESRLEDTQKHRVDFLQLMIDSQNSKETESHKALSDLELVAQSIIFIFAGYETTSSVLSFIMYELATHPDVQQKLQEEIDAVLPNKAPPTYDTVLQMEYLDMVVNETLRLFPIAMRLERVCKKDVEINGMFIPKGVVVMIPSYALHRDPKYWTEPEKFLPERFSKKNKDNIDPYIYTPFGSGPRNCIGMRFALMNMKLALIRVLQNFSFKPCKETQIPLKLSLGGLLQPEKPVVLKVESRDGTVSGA
Chain of Cytochrome P450 1A2 (Homo sapiens) (P05177 whole entry, looked up): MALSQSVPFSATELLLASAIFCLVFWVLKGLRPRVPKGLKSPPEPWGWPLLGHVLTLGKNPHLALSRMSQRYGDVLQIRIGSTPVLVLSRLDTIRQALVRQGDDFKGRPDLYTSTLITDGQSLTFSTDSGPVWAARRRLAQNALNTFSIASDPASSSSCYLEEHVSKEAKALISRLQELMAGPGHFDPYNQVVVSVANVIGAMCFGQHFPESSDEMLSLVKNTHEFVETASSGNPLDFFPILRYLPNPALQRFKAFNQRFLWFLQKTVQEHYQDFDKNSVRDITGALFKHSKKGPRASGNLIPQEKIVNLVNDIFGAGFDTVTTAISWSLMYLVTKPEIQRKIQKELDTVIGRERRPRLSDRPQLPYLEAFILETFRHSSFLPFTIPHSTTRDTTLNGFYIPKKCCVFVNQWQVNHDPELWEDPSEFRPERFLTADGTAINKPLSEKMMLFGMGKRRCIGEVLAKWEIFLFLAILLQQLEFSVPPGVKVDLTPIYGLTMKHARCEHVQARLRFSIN
Chain of Glucocorticoid receptor (Homo sapiens) (P04150 whole entry, looked up, the tested form may be a part): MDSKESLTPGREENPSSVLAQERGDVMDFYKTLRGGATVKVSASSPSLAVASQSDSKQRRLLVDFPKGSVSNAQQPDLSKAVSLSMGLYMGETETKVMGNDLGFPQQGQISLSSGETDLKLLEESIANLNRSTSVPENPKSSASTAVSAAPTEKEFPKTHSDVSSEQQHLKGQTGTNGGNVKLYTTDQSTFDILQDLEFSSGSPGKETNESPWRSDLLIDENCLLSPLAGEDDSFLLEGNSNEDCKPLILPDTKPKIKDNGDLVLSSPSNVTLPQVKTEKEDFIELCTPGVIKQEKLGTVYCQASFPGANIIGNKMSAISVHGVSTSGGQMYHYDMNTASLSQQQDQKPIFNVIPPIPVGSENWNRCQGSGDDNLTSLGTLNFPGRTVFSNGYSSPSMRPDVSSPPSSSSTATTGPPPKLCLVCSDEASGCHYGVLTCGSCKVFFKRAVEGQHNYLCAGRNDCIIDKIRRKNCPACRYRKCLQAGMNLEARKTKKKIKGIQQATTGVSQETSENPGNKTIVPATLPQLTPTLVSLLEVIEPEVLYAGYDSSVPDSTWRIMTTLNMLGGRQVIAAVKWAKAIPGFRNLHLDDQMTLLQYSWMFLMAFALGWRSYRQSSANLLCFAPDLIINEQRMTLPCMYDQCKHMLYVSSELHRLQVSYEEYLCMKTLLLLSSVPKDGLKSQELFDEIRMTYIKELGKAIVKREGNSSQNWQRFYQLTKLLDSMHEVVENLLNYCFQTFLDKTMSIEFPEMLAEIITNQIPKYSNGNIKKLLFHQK

For `O=C(Oc1ccccc1)N1CCC2(CC1)CCN(c1ncccn1)CC2`, the results for the Potency in assay [1], in assay [5] and in [9] were > 11.4 µM (inactive), > 46 µM (inactive) and 6.31 µM (active), respectively. In addition, the activity change, negative = inhibition is 3.96% (inactive) in [2] and 2.83% (inactive) in assay [11]. Further, the Potency entry in [3], in assay [7], in assay [8] and in assay [12] was “inactive” in each case. The activity, negative = inhibition in assay [4] is -1.88% (inactive). Moreover, the result in [6] was inactive. The activation in [10] is 2.8% (inactive). The max response in assay [11] (setting [17]) was -3.54%; in assay [11] (setting [18]), 1.32%.

In the case of `Cc1noc(C)c1C(=O)N1CCC2(CCN(C(=O)Nc3ccccc3)CC2)CC1`, the Potency is > 11.4 µM (inactive) in assay [1] and > 46 µM (inactive) in [5]. Further, the activity change, negative = inhibition is -7.04% (inactive) in [2], -2.66% (inactive) in [13] and 3.9% (inactive) in assay [11]. Moreover, the activity, negative = inhibition in assay [4] was -7.75% (inactive). The outcome in assay [6] was inactive. For the same compound, the Potency entry in [7], in [8] and in assay [12] was “inactive” throughout. Further, the max response was -0.903% in assay [11] (setting [17]) and 4.81% in assay [11] (setting [18]).

In the case of `O=C(Oc1ccccc1)N1CCC2(CC1)CCN(c1ccccc1)CC2`, the Potency is > 11.4 µM (inactive) in [1], > 46 µM (inactive) in [5] and 3.16 µM (active) in assay [9]. Also, the values for the activity change, negative = inhibition in assay [2] and in assay [11] were 20.6% (inactive) and -1.08% (inactive), respectively. Further, the Potency result in assay [3], in [7], in assay [8] and in assay [12] was “inactive” in each case. Besides, the activity, negative = inhibition in assay [4] was -1.28% (inactive). Also, in [6], the outcome was inactive. Also, the max response in assay [11] (setting [17]) was -1.11%; in assay [11] (setting [18]) it was -1.37%.

As for `FC(F)(F)c1ccccc1-c1cc(N2CCNCC2)ncn1`, the Potency in [1] is > 11.4 µM (inactive); in assay [14], > 46 µM (inactive); in assay [5], > 46 µM (inactive). Moreover, the activity change, negative = inhibition was 10.3% (inactive) in [2], 5.38% (inactive) in assay [13] and 9.89% (inactive) in assay [11]. The activity, negative = inhibition in assay [4] is 3.09% (inactive). Further, the outcome in [6], in assay [15] and in assay [16] was inactive. The Potency entry in assay [7] and in assay [12] was “inactive” in each case. Besides, the max response in assay [11] (setting [17]) is 13.9%; in [11] (setting [18]) it was 24.8%.

As for `CC(=O)N1CCC2(CCCN(C(=O)Nc3cccc(F)c3)C2)CC1`, the Potency in assay [1] is > 11.4 µM (inactive); in assay [5], > 46 µM (inactive). Further, the figures for the activity change, negative = inhibition in [2] and in [11] were -2.22% (inactive) and -0.823% (inactive), respectively. Besides, the Potency entry in assay [3], in assay [7], in [9] and in assay [12] was “inactive” each time. The activity, negative = inhibition in assay [4] is -6.7% (inactive). Moreover, the call in assay [6] was inactive. Moreover, the max response is -12.4% in assay [11] (setting [17]) and -13.5% in [11] (setting [18]).

Regarding `O=C(Nc1ccccc1)N1CC2(CCN(C(=O)c3cccc(F)c3)CC2)C1`, the Potency was > 11.4 µM (inactive) in assay [1] and > 46 µM (inactive) in assay [5]. Moreover, the results for the activity change, negative = inhibition in assay [2], in assay [13] and in [11] were 13.2% (inactive), 14.3% (inactive) and 5.53% (inactive), respectively. In addition, the activity, negative = inhibition in [4] was 0.524% (inactive). The compound was called inactive in assay [6]. Also, the Potency result in [7] and in assay [12] was “inactive” throughout. Further, the max response in [11] (setting [17]) was 9.88%; in [11] (setting [18]), 20.2%.

The record behind these values is PubChem BioAssay (NCATS).
